# Results from PubChem BioAssay.
# Several values for one entry are separate records, joined by “and”; a condition that tells them apart may be missing. Equal values may be shown once. Results filed as inconclusive are left out. Activity calls are given as the source filed them.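 The calls were made as follows, unless noted: active = normalized viability below 100% at a tested concentration; inactive = the rest.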
# Tests used:
# [1] = liver-stage malaria parasite growth inhibition, primary screen, cell-based, HepG2, luciferase luminescence, HepG2 viability (AID 624349; in the data active = parasite load remaining mostly below about 12%, no sharp cut-off; inactive = mostly above about 10%;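 also: 100% = mean of DMSO negative control wells on the same plate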); settings: P. berghei liver stage in HepG2, luciferase luminescence, concentration not given here; parasite load remaining: stronger effect = lower value; viability: measured here: HepG2 viability without parasites
# [2] = differential killing of epithelial or mesenchymal cells, primary screen, imaging, PC-3E GFP, TEM4-18 mCherry, co-culture (AID 1345086;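 active = compounds killing one labelled cell type while sparing the other, by normalised counts and ratio limits, not self-fluorescent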;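 as to all read-outs here: cells exposed to compound for 72 h before imaging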;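 as to red/green cell ratio (normalised): normalised mesenchymal count divided by normalised epithelial count so high means epithelial killing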); settings: imaging cell counts, at 1 µM; for red/green cell ratio (normalised): actives lie on both sides, counts scaled to control wells, 1 = unselective
# [3] = growth inhibition of DIPG glioma cells, dose response, cell-based, SU-DIPG-XVII, MIPE5.0, CellTiter-Glo, qHTS (AID 1347060; cut-off not given, nearly all actives have AC50 up to about 26 µM;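 as to AC50: cells exposed to compound for 48 hours before viability readout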); settings: SU-DIPG-XVII viability, CellTiter-Glo ATP luminescence
# [4] = growth inhibition of DIPG glioma cells, dose response, cell-based, JHH-DIPG-1, MIPE4.0, CellTiter-Glo, qHTS (AID 1347062; cut-off not given, nearly all actives have AC50 up to about 27 µM); settings: JHH-DIPG-1 viability, CellTiter-Glo ATP luminescence
# [5] = viability loss in pontine glioma line – cell-based, SU-DIPG-XXV, MIPE5.0, CellTiter-Glo, qHTS, dose response (AID 1347065; cut-off not given, nearly all actives have AC50 up to about 26 µM;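 also: cells exposed to compound for 48 hours before ATP readout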); settings: CellTiter-Glo ATP luminescence
# [6] = SU-DIPG-VI glioma cell viability, MIPE4.0 library, CellTiter-Glo luminescence, qHTS (AID 1347066; cut-off not given, nearly all actives have AC50 up to about 30 µM;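 also: cells exposed to compound for 48 hours before readout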); settings: CellTiter-Glo ATP luminescence
# [7] = JHH-DIPG-1 glioma cell viability, MIPE5.0 library, CellTiter-Glo luminescence, qHTS (AID 1347067; cut-off not given, nearly all actives have AC50 up to about 26 µM;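 also: cells exposed to compound for 48 hours before readout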); settings: JHH-DIPG-1 glioma viability, CellTiter-Glo ATP luminescence
# [8] = SU-DIPG-XXV glioma cell viability, MIPE5.0 library, qHTS (AID 1347068; cut-off not given, nearly all actives have IC50 up to about 30 µM)
# [9] = sensitizers of A549 cells to miR-34 induction, primary screen, imaging, A549 dox-inducible miR-34, nuclei and caspase counts (AID 1347080;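 active = compounds whose cell count with miR-34 switched on is under 0.7 times the count with it off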); settings: A549 miR-34 inducible, Hoechst nuclei count, 48 h
# [10] = ovarian cancer cell viability with rucaparib, profiling panel, oncology-focused library, rucaparib conditional (AID 1508598); settings: patient-derived ovarian cancer cells, CellTiter-Glo viability, 144 h, stronger effect = lower value
# [11] = biological target: NAD(+) hydrolase SARM1 (Homo sapiens) (UniProt Q6SZW1); assay: SARM1 TIR NADase inhibitors, cell lysate, NAD-Glo luminescence (AID 1508614;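 active = compound whose remaining NAD level is above about 45 nM, limit read from the data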;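 also: higher remaining NAD means stronger inhibition of SARM1 NADase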); settings: SAM-TIR HEK293T lysate NADase, at 1 µM, stronger effect = higher value
# Chain of NAD(+) hydrolase SARM1 (Homo sapiens) (Q6SZW1 whole entry, looked up, the tested form may be a part): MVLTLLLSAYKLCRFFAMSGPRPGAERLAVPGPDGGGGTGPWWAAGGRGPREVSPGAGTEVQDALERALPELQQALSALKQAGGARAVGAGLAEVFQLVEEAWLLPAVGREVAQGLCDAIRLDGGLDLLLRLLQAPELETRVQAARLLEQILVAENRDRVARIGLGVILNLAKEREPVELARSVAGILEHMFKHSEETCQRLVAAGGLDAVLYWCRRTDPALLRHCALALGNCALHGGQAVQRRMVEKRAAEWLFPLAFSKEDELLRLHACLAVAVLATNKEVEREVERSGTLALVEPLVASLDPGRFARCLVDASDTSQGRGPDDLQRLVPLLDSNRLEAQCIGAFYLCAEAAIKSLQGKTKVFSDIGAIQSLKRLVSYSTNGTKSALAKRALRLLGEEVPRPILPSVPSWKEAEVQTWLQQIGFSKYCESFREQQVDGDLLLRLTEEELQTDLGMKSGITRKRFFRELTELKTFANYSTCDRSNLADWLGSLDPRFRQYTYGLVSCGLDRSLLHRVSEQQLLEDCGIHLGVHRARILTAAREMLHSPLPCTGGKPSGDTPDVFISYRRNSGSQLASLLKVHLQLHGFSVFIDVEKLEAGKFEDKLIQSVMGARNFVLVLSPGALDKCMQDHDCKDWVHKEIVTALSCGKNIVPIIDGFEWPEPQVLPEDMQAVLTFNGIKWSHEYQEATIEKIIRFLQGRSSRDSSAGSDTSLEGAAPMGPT
# [12] = biological target: Mitogen-activated protein kinase 7 (Homo sapiens) (UniProt Q13164); assay: ERK5 transactivation activators in reporter cells, primary screen, cell-based, HTS (AID 1508626;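 active = luciferase signal above three times the same-plate solvent-only control wells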;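 also: luciferase driven by Gal4-ERK5 fusion binding five Gal4 sites before minimal TATA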); settings: HeLa Gal4-ERK5 transactivation, 18 h, at 5 µM, stronger effect = higher value
# Chain of Mitogen-activated protein kinase 7 (Homo sapiens) (Q13164 whole entry, looked up, the tested form may be a part): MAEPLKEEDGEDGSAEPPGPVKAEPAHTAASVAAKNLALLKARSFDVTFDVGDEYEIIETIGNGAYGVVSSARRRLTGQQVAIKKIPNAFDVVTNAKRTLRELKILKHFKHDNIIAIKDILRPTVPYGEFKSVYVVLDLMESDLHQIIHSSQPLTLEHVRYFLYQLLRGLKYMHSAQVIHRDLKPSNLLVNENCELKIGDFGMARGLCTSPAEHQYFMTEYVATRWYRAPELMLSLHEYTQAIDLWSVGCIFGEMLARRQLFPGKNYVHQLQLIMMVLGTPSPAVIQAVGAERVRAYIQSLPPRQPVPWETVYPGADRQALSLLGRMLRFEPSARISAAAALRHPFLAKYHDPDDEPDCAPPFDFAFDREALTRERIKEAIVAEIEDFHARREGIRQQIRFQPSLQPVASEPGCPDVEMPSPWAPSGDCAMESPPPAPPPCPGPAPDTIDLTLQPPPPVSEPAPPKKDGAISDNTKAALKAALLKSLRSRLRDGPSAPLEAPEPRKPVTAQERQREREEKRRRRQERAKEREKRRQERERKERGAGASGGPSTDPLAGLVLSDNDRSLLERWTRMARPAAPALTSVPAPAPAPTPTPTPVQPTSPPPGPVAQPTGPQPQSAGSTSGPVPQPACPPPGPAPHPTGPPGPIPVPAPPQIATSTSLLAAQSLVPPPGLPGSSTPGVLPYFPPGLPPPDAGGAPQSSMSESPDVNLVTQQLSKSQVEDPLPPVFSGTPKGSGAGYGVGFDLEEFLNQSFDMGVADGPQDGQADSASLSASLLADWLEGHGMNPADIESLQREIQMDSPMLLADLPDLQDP
# [13] = growth inhibition of DIPG glioma cells, dose response, cell-based, SU-DIPG-IV, MIPE4.0, CellTiter-Glo, qHTS (AID 1347063; cut-off not given, nearly all actives have AC50 up to about 30 µM;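 also: compound exposure lasted 48 hours before the viability readout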); settings: SU-DIPG-IV viability, CellTiter-Glo ATP luminescence
# [14] = growth inhibition of DIPG glioma cells, dose response, cell-based, SU-DIPG-XIII, MIPE4.0, CellTiter-Glo, qHTS (AID 1347061; cut-off not given, nearly all actives have AC50 up to about 37 µM;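 also: cells exposed to compound for 48 hours before readout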); settings: SU-DIPG-XIII viability, CellTiter-Glo ATP luminescence
# [15] = growth inhibition of DIPG glioma cells, dose response, cell-based, SU-DIPG-XIII, MIPE5.0, CellTiter-Glo, qHTS (AID 1347064; cut-off not given, nearly all actives have AC50 up to about 23 µM); settings: SU-DIPG-XIII viability, CellTiter-Glo ATP luminescence
# [16] = survival rescue of mitochondrial mutant cells in low glucose, primary screen, MELAS cybrids, Rieske KO mouse fibroblasts, CellTiter-Glo (AID 1508586;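 active = mean z-score across replicates of 1.96 or higher in either the MELAS or the Rieske mutant cell line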;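 also: z relative to plate mean and SD of compound and empty wells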)
# [17] = viability rescue of complex I mutant cybrids, primary screen, cell-based, galactose medium, ATP luminescence (AID 1645843;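 active = z-score of at least 1.8 in each of two replicates, scored against plate mean and spread of sample wells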;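 also: positive z means more ATP and so rescue of galactose-driven cybrid death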); settings: complex I mutant cybrid cells, 72 h, stronger effect = higher value
# [18] = measured here: epithelial PC-3E GFP cell survival
# [19] = measured here: mesenchymal TEM4-18 mCherry cell survival
# [20] = stronger effect = lower value, cell number ratio, induced over uninduced
# [21] = measured here: relative caspase fold change +Dox/-Dox
# [22] = measured here: total cells with miR-34 induction, stronger effect = lower value
# [23] = measured here: total cells without miR-34 induction
# [24] = MELAS cybrid survival, CellTiter-Glo 48 h, stronger effect = higher value
# [25] = Rieske KO mouse fibroblast survival, CellTiter-Glo 72 h
smiles,measurement,setting,value
Nc1nc(F)nc2c1ncn2[C@@H]1O[C@H](COP(=O)(O)O)[C@@H](O)[C@@H]1O,parasite load remaining,[1],22.2% (inactive)
same,viability,[1],105%
same,red/green cell ratio (normalised),[2],1.06 (inactive)
same,normalised cell number,[2]; [18],0.86
same,normalised cell number,[2]; [19],0.92
same,AC50,[3],18.6 µM (active)
same,outcome,[4],inactive
same,outcome,[5],inactive
same,outcome,[6],inactive
same,outcome,[7],inactive
same,outcome,[8],inactive
same,fold change,[9]; [20],1.07 (inactive)
same,fold change,[9]; [21],1.01
same,cell count,[9]; [22],1570
same,cell count,[9]; [23],1470
same,viability,"[10]; at 0.000305 µM, OCI-C5x cells, with rucaparib 10 µM, 100% = cells with rucaparib alone",107% (inactive)
same,viability,"[10]; at 0.000305 µM, OCI-C5x cells, without rucaparib",110% (inactive)
same,viability,"[10]; at 0.000305 µM, OCI-P5x cells, with rucaparib 20 µM, 100% = cells with rucaparib alone",111% (inactive)
same,viability,"[10]; at 0.000305 µM, OCI-P5x cells, without rucaparib",109% (inactive)
same,viability,"[10]; at 0.00122 µM, OCI-C5x cells, with rucaparib 10 µM, 100% = cells with rucaparib alone",107% (inactive)
same,viability,"[10]; at 0.00122 µM, OCI-C5x cells, without rucaparib",109% (inactive)
same,viability,"[10]; at 0.00122 µM, OCI-P5x cells, with rucaparib 20 µM, 100% = cells with rucaparib alone",106% (inactive)
same,viability,"[10]; at 0.00122 µM, OCI-P5x cells, without rucaparib",109% (inactive)
same,viability,"[10]; at 0.00488 µM, OCI-C5x cells, with rucaparib 10 µM, 100% = cells with rucaparib alone",105% (inactive)
same,viability,"[10]; at 0.00488 µM, OCI-C5x cells, without rucaparib",111% (inactive)
same,viability,"[10]; at 0.00488 µM, OCI-P5x cells, with rucaparib 20 µM, 100% = cells with rucaparib alone",107% (inactive)
same,viability,"[10]; at 0.00488 µM, OCI-P5x cells, without rucaparib",110% (inactive)
same,viability,"[10]; at 0.0195 µM, OCI-C5x cells, with rucaparib 10 µM, 100% = cells with rucaparib alone",97% (active)
same,viability,"[10]; at 0.0195 µM, OCI-C5x cells, without rucaparib",111% (inactive)
same,viability,"[10]; at 0.0195 µM, OCI-P5x cells, with rucaparib 20 µM, 100% = cells with rucaparib alone",109% (inactive)
same,viability,"[10]; at 0.0195 µM, OCI-P5x cells, without rucaparib",108% (inactive)
same,viability,"[10]; at 0.0781 µM, OCI-C5x cells, with rucaparib 10 µM, 100% = cells with rucaparib alone",101% (inactive)
same,viability,"[10]; at 0.0781 µM, OCI-C5x cells, without rucaparib",112% (inactive)
same,viability,"[10]; at 0.0781 µM, OCI-P5x cells, with rucaparib 20 µM, 100% = cells with rucaparib alone",109% (inactive)
same,viability,"[10]; at 0.0781 µM, OCI-P5x cells, without rucaparib",110% (inactive)
same,viability,"[10]; at 0.313 µM, OCI-C5x cells, with rucaparib 10 µM, 100% = cells with rucaparib alone",87.1% (active)
same,viability,"[10]; at 0.313 µM, OCI-C5x cells, without rucaparib",98.3% (active)
same,viability,"[10]; at 0.313 µM, OCI-P5x cells, with rucaparib 20 µM, 100% = cells with rucaparib alone",106% (inactive)
same,viability,"[10]; at 0.313 µM, OCI-P5x cells, without rucaparib",107% (inactive)
same,viability,"[10]; at 1.25 µM, OCI-C5x cells, with rucaparib 10 µM, 100% = cells with rucaparib alone",82.9% (active)
same,viability,"[10]; at 1.25 µM, OCI-C5x cells, without rucaparib",78% (active)
same,viability,"[10]; at 1.25 µM, OCI-P5x cells, with rucaparib 20 µM, 100% = cells with rucaparib alone",114% (inactive)
same,viability,"[10]; at 1.25 µM, OCI-P5x cells, without rucaparib",111% (inactive)
same,viability,"[10]; at 5 µM, OCI-C5x cells, with rucaparib 10 µM, 100% = cells with rucaparib alone",58.5% (active)
same,viability,"[10]; at 5 µM, OCI-C5x cells, without rucaparib",59.8% (active)
same,viability,"[10]; at 5 µM, OCI-P5x cells, with rucaparib 20 µM, 100% = cells with rucaparib alone",106% (inactive)
same,viability,"[10]; at 5 µM, OCI-P5x cells, without rucaparib",78.1% (active)
same,remaining NAD,[11],10 nM (inactive)
same,luciferase signal,[12],52 AU (inactive)
CC(C)=CCC/C(C)=C/CC/C(C)=C/CC/C(C)=C/CC/C(C)=C/CC/C(C)=C/CC/C(C)=C/CC/C(C)=C/CC/C(C)=C/CO,red/green cell ratio (normalised),[2],1.11 (inactive)
same,normalised cell number,[2]; [18],0.97
same,normalised cell number,[2]; [19],1.07
same,outcome,[4],inactive
same,outcome,[13],inactive
same,outcome,[6],inactive
same,luciferase signal,[12],20 AU (inactive)
CC(C)(CO)[C@@H](O)C(=O)NCCC(=O)O,parasite load remaining,[1],90.7% (inactive) and 34.6% (inactive)
same,viability,[1],107% and 75%
same,red/green cell ratio (normalised),[2],1.39 (inactive)
same,normalised cell number,[2]; [18],0.63
same,normalised cell number,[2]; [19],0.88
same,outcome,[3],inactive
same,outcome,[14],inactive
same,outcome,[4],inactive
same,outcome,[13],inactive
same,outcome,[15],inactive
same,outcome,[6],inactive
same,outcome,[7],inactive
same,outcome,[8],inactive
same,fold change,[9]; [20],0.92 (inactive) and 0.869 (inactive) and 0.91 (inactive)
same,fold change,[9]; [21],0.716 and 3.95 and 1.15
same,cell count,[9]; [22],9860 and 12000 and 9850
same,cell count,[9]; [23],10700 and 13800 and 10800
same,z-score,[16]; [24],-0.406 (inactive) and -0.744 (inactive)
same,z-score,[16]; [25],0.568 and -1.28
same,remaining NAD,[11],10 nM (inactive)
same,luciferase signal,[12],68 AU (inactive)
same,z-score,[17],-0.065 (inactive)
CN1C(C(=O)Nc2ccccn2)=C(O)c2sc(Cl)cc2S1(=O)=O,red/green cell ratio (normalised),[2],0.78 (inactive)
same,normalised cell number,[2]; [18],1.13
same,normalised cell number,[2]; [19],0.88
same,outcome,[3],inactive
same,outcome,[4],inactive
same,outcome,[13],inactive
same,outcome,[5],inactive
same,outcome,[6],inactive
same,outcome,[7],inactive
same,outcome,[8],inactive
same,fold change,[9]; [20],0.905 (inactive) and 0.871 (inactive)
same,fold change,[9]; [21],0.83 and 0.817
same,cell count,[9]; [22],9030 and 7600
same,cell count,[9]; [23],9980 and 8730
same,z-score,[16]; [24],-0.192 (inactive)
same,z-score,[16]; [25],0.681
same,remaining NAD,[11],10 nM (inactive)
